Consider three molecules from PubChem BioAssay (EPA / NIEHS).

The nature of test [1]: ATG_GLI_CIS: Attagene CIS-FACTORIAL HepG2 Assay for human Zinc Finger Protein GLI1 (AID 2282945). To be noted: HepG2, Attagene cis-factorial reporter mRNA, GLI element; actives raise or lower the signal. In a few lines:
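HepG2 cells transiently transfected with cis-promoter multiplexed reporter units report endogenous transcription factor activity. After 24 h chemical exposure, reporter mRNA was quantified by RT-PCR, 6-FAM labelling, HpaI digestion and capillary electrophoresis, with bidirectional fitting against DMSO.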

Test [2] deals with Bile acid receptor (Homo sapiens) (UniProt Q96RI1). In words: ATG_IR1_CIS: Attagene CIS-FACTORIAL HepG2 Assay for human Nuclear Receptor Subfamily 1 Group H Member 4 (NR1H4), IR1 submotif (AID 2282946). The settings on record: IR1 reporter transcription, actives raise or lower the signal. The method in brief: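 Readout: reporter transcript levels by RT-PCR with fluorescent capillary electrophoresis, from HepG2 cells transiently transfected with multiplexed cis-regulated reporters and dosed 24 h. Gain- or loss-of-signal fitted versus DMSO negative control.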

Test [3] is described as follows: ATG_GRE_CIS: Attagene CIS-FACTORIAL HepG2 Assay for human Glucocorticoid Response Elements (GRE) (AID 2282947). The settings on record: HepG2 GRE cis-reporter, Attagene multiplex mRNA; actives raise or lower the signal. The method in brief: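 HepG2, transient cis-reporter transfection, 24 h. Reporter mRNA: RT-PCR then CE, fluorescence. Fit both directions vs DMSO.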

Test [4] is described as follows: ATG_ISRE_CIS: Attagene CIS-FACTORIAL HepG2 Assay for human Interferon Regulatory Factor 1 (IRF1) binding to an Interferon-Stimulated Response Element (ISRE) (AID 2282948). The settings on record: HepG2 ISRE cis-reporter (Attagene), mRNA transcription readout; actives raise or lower the signal. In a few lines:
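Uses HepG2 liver cells transfected with cis-regulated reporters and measures mRNA 24 h post-dosing through RT-PCR, primer-extension labelling and capillary electrophoresis, with DMSO as negative control.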

Test [5] is described as follows: ATG_M_32_CIS: Attagene CIS-FACTORIAL HepG2 Assay for M32 Transcription Factor (Internal Marker) (AID 2282949).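 Also: background control marker of the multiplexed CIS panel rather than a real target.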 To be noted: HepG2 Attagene cis-factorial M32 reporter, mRNA; actives raise or lower the signal. In a few lines: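 Using DMSO as baseline, bidirectional curve fits were applied to reporter mRNA signals. These came from transiently transfected HepG2 cells exposed for 24 h, with RNA analysed by RT-PCR, FAM primer extension, HpaI digestion and CE.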

Test [6] in a line: ATG_M_06_CIS: Attagene CIS-FACTORIAL HepG2 Assay for M06 Transcription Factor (Internal Marker) (AID 2282950). The settings on record: HepG2 Attagene CIS-FACTORIAL M06 internal marker reporter; actives raise or lower the signal. In a few lines: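 HepG2 cells transiently transfected with cis-regulated multiple reporter transcription units were exposed to chemical for 24 h; reporter mRNA was quantified by RT-PCR, 6-FAM primer labelling, HpaI digestion and capillary electrophoresis, fitted bidirectionally against DMSO.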

In test [7] the target is Hypoxia-inducible factor 1-alpha (Homo sapiens) (UniProt Q16665). The test can be described thus: ATG_HIF1a_CIS: Attagene CIS-FACTORIAL HepG2 Assay for human Hypoxia Inducible Factor 1 (HIF1A) (AID 2282951). The settings on record: HepG2 Attagene cis-factorial HIF1a reporter transcription; actives raise or lower the signal. In a few lines:
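In this multiplexed cell assay, HepG2 cells bearing transfected cis reporters are dosed for 24 h and reporter mRNA is read by RT-PCR plus capillary electrophoresis; signal increases and decreases are both scored against DMSO.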

Test [8] concerns the target Hepatocyte nuclear factor 6 (Homo sapiens) (UniProt Q9UBC0). In words: ATG_HNF6_CIS: Attagene CIS-FACTORIAL HepG2 Assay for human Hepatocyte Nuclear Factor 6 (HNF6) (AID 2282952). The settings on record: HepG2 Attagene cis-factorial HNF6 reporter transcription; actives raise or lower the signal. In a few lines: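 Readout: fluorescent reporter-transcript fragments resolved by capillary electrophoresis after RT-PCR, reflecting endogenous factor activity in transfected HepG2. Exposure 24 h. Gain or loss of signal fitted bidirectionally against DMSO.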

For test [9], the target named is Heat shock factor protein 1 (Homo sapiens) (UniProt Q00613). The test can be described thus: ATG_HSE_CIS: Attagene CIS-FACTORIAL HepG2 Assay for human Heat Shock Transcription Factor 1 (HSE) (AID 2282953). The settings on record: HepG2 HSE cis-reporter, Attagene RNA transcription; actives raise or lower the signal. In a few lines: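 HepG2 cells transiently transfected with multiple reporter transcription units under cis-regulatory promoter control, measuring endogenous transcription factor activity. After 24 h chemical exposure, reporter mRNA quantified by RT-PCR, fluorescent labelling, HpaI digestion and capillary electrophoresis; bidirectional fit versus DMSO.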

Test [10] in a line: ATG_MRE_CIS: Attagene CIS-FACTORIAL HepG2 Assay for human Metal Responsive Element (MRE) (AID 2282954). To be noted: HepG2 MRE cis-reporter transcription, Attagene multiplex; actives raise or lower the signal. The method in brief:
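Readout: capillary electrophoresis of 6-FAM-labelled, HpaI-digested RT-PCR reporter products. System: HepG2 cells carrying transient multiplexed cis reporters, dosed 24 h. Analysis: bidirectional fit, DMSO baseline.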

Test [11] is described as follows: ATG_PBREM_CIS: Attagene CIS-FACTORIAL HepG2 Assay for human Phenobarbital-responsive Enhancer Module (PBREM) (AID 2282955). The settings on record: HepG2 PBREM cis-reporter, Attagene multiplexed transcription; actives raise or lower the signal. In a few lines:
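After a 24 h incubation with test chemical, transfected HepG2 cells yield total RNA; reporter-specific RT-PCR products are fluorescently labelled, HpaI-digested and resolved by capillary electrophoresis against ROX size standards.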

Test [12] addresses Paired box protein Pax-6 (Homo sapiens) (UniProt P26367). In words: ATG_Pax6_CIS: Attagene CIS-FACTORIAL HepG2 Assay for human Paired Box 6 (PAX6) (AID 2282956). To be noted: HepG2 CIS-FACTORIAL PAX6 reporter transcription, RNA readout; actives raise or lower the signal. In a few lines:
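DMSO-referenced bidirectional fits of reporter mRNA fluorescence; HepG2 with transient cis-promoter MRTUs, 24 h post-dose, RT-PCR plus capillary electrophoresis detection.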

Test [13] is described as follows: ATG_PXRE_CIS: Attagene CIS-FACTORIAL HepG2 Assay for human Pregnane X Receptor Element (PXRE) (AID 2282957). The settings on record: HepG2 Attagene CIS-FACTORIAL PXRE reporter, mRNA; actives raise or lower the signal. In a few lines:
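Read-out: fluorescence of reporter-specific RT-PCR products resolved by capillary electrophoresis, fitted bidirectionally relative to DMSO. Human HepG2 liver cells carried transfected cis-promoter reporter units and were exposed to chemicals for 24 h.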

The nature of test [14]: ATG_RORE_CIS: Attagene CIS-FACTORIAL HepG2 Assay for human RAR-related Orphan Receptor Element (RORE) (AID 2282959). The settings on record: HepG2 Attagene cis-factorial RORE reporter, mRNA; actives raise or lower the signal. In a few lines: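 Fluorescence intensity of reporter-specific cDNA fragments, separated by capillary electrophoresis, gives the signal. Source: HepG2 liver cells transiently transfected with cis-element reporters and exposed 24 h; DMSO-normalized bidirectional fit.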

The nature of test [15]: ATG_Sox_CIS: Attagene CIS-FACTORIAL HepG2 Assay for human SRY-box transcription factor (SOX) (AID 2282960). The settings on record: HepG2 Attagene cis-factorial SOX reporter, mRNA; actives raise or lower the signal. The method in brief:
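After 24 h of chemical treatment, transfected HepG2 reporter cells are lysed for total RNA. Transcript levels come from RT-PCR with labelled primer extension and capillary electrophoresis, analysed bidirectionally versus DMSO.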

The target in test [16] is Transcription factor Sp1 (Homo sapiens) (UniProt P08047). The test can be described thus: ATG_Sp1_CIS: Attagene CIS-FACTORIAL HepG2 Assay for human Specificity Protein 1 (Sp1) (AID 2282961). The settings on record: HepG2 Sp1 cis-reporter transcription, actives raise or lower the signal. In a few lines: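 Sp1-driven reporter mRNA, read as capillary electrophoresis fluorescence after RT-PCR, in transiently transfected HepG2 cells dosed for 24 h; signal change in either direction relative to DMSO.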

Test [17] is described as follows: ATG_SREBP_CIS: Attagene CIS-FACTORIAL HepG2 Assay for human Sterol Regulatory Element Binding (SREBP) (AID 2282962). To be noted: HepG2 Attagene cis-factorial SREBP reporter, mRNA; actives raise or lower the signal. In a few lines:
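In this cis-format assay, HepG2 liver cells express reporters controlled by promoter elements responsive to native transcription factors. Exposure lasts 24 h; reporter mRNA fluorescence from capillary electrophoresis gives the signal, fitted bidirectionally against DMSO.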

In test [18] the target is Signal transducer and activator of transcription 3 (Homo sapiens) (UniProt P40763). The test can be described thus: ATG_STAT3_CIS: Attagene CIS-FACTORIAL HepG2 Assay for human Signal Transducer and Activator of Transcription 3 (STAT3) (AID 2282963). To be noted: HepG2, Attagene cis-factorial STAT3 reporter transcription; actives raise or lower the signal. The method in brief: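 Uses human liver HepG2 transiently carrying cis-regulated reporter transcription units. Following 24 h dosing, reporter mRNA induction was detected by RT-PCR and capillary electrophoresis, analysed bidirectionally versus DMSO.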

Test [19] is described as follows: ATG_TA_CIS: Attagene CIS-FACTORIAL HepG2 Assay for human TA Basal Promoter (AID 2282964). The settings on record: HepG2 Attagene CIS-factorial TA basal promoter reporter; actives raise or lower the signal. The method in brief: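 HepG2 cells transiently transfected with multiplexed cis-promoter reporter units, dosed 24 h. Reporter mRNA measured by RT-PCR, 6-FAM labelling, HpaI digestion and capillary electrophoresis; bidirectional fit versus DMSO baseline, serving as background control.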

A short description of test [20]: ATG_PPRE_CIS: Attagene CIS-FACTORIAL HepG2 Assay for human Peroxisome Proliferator-activated Response Element (PPRE) (AID 2282958). To be noted: HepG2 PPRE cis-element reporter, Attagene transcription factor profiling; actives raise or lower the signal. In a few lines:
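Multiplexed reporter transcription units under cis-regulatory promoters were transfected into HepG2 cells to capture endogenous factor activity. A 24 h incubation preceded RNA isolation and fluorescent RT-PCR fragment analysis.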

Values joined by “and” are separate entries in the source; they are usually repeats but may differ in a detail not shown here. Identical values can stand only once. Where a structure was tested more than once in an assay, its records may differ in their call. Active and inactive are the calls of the source. The calls were made as follows: active = hit-call score of the fitted dose curve at least 0.9, where 1 is the maximum; inactive = score below 0.9.

Chain of Signal transducer and activator of transcription 3 (Homo sapiens) (P40763 whole entry, looked up): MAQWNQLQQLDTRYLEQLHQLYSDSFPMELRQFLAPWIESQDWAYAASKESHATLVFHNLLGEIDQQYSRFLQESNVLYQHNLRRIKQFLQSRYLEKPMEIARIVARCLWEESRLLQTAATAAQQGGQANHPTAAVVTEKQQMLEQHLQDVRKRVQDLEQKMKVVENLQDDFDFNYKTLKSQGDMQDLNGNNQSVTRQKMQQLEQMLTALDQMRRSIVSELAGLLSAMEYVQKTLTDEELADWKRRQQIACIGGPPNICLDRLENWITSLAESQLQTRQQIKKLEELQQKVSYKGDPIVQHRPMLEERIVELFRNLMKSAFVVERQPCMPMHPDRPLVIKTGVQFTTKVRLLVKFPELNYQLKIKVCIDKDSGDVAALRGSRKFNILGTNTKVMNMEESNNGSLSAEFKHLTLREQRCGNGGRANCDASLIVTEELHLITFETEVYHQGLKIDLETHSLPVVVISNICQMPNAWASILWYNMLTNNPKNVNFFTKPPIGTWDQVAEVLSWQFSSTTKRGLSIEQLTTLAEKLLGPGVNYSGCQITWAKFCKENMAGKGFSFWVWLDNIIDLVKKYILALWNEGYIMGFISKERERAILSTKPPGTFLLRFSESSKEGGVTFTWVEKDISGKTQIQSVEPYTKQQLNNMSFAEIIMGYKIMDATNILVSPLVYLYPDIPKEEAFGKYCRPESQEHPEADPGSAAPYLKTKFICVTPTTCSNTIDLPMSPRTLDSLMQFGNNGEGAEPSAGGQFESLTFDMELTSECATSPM
Chain of Hepatocyte nuclear factor 6 (Homo sapiens) (Q9UBC0 whole entry, looked up, the tested form may be a part): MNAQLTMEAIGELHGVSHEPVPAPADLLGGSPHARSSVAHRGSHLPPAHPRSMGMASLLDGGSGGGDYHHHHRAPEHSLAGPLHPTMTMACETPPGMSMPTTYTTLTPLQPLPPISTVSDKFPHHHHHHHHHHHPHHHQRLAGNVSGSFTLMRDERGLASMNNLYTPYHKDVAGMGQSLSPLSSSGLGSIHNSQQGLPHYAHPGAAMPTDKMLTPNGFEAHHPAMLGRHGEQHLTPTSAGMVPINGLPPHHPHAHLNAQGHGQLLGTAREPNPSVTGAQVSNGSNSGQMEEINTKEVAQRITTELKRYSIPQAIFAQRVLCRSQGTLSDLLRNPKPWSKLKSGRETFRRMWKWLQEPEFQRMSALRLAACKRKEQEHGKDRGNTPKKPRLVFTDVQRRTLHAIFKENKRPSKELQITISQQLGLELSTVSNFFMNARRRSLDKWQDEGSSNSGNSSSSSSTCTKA
Chain of Paired box protein Pax-6 (Homo sapiens) (P26367 whole entry, looked up): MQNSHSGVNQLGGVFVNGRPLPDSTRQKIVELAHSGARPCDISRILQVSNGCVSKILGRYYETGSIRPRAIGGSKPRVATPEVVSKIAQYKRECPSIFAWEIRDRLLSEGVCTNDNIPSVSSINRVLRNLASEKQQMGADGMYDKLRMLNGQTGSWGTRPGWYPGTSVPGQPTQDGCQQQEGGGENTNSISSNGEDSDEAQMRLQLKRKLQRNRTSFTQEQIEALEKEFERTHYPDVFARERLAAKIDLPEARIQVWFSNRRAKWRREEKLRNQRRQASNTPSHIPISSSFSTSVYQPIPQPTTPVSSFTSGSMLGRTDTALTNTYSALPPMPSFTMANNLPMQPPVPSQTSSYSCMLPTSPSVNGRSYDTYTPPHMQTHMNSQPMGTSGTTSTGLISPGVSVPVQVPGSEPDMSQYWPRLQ
Chain of Heat shock factor protein 1 (Homo sapiens) (Q00613 whole entry, looked up): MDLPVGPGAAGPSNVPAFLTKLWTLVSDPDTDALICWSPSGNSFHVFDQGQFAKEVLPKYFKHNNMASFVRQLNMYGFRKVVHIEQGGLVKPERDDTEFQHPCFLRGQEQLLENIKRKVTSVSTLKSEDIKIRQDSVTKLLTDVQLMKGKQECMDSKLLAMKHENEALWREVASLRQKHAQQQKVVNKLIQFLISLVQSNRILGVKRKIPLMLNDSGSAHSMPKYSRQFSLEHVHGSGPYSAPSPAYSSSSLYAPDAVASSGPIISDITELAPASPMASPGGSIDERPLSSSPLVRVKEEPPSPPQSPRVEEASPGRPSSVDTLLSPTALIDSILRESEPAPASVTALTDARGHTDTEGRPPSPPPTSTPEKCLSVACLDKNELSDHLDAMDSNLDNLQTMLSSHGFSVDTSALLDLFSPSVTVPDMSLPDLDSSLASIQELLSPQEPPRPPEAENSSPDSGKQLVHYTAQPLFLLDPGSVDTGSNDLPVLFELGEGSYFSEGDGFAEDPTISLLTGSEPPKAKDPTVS
Chain of Transcription factor Sp1 (Homo sapiens) (P08047 whole entry, looked up): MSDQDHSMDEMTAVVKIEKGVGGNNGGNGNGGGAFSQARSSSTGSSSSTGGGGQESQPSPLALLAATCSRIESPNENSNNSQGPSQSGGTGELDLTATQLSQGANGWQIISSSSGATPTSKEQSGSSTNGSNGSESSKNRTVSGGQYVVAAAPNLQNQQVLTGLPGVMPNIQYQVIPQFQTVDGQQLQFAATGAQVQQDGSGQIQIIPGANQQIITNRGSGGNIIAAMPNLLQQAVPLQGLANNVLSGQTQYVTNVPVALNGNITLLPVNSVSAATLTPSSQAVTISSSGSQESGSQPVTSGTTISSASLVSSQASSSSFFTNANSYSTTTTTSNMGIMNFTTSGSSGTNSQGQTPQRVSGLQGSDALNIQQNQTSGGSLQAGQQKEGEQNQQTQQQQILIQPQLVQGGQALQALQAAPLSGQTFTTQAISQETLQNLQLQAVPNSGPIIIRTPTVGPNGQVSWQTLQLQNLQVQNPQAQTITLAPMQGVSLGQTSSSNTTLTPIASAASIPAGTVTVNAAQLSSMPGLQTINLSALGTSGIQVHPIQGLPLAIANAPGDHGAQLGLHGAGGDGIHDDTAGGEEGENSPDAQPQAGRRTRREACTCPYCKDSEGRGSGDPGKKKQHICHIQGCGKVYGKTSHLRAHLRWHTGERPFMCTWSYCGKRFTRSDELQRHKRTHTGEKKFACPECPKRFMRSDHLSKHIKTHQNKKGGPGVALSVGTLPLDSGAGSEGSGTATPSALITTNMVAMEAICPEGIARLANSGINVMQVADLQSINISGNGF
Chain of Bile acid receptor (Homo sapiens) (Q96RI1 whole entry, looked up): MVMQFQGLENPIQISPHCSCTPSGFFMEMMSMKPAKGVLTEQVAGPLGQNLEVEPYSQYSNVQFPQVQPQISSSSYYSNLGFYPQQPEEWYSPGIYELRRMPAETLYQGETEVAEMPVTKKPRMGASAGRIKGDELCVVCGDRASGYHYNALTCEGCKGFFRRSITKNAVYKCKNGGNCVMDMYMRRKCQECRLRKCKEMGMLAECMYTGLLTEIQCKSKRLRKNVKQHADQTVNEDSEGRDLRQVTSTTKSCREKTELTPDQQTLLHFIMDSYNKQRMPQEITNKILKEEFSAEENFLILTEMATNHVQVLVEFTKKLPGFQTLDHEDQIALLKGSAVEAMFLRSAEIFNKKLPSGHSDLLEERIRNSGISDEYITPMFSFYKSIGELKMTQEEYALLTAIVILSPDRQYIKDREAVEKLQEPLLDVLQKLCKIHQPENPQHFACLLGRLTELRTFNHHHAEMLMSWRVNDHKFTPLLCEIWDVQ
Chain of Hypoxia-inducible factor 1-alpha (Homo sapiens) (Q16665 whole entry, looked up): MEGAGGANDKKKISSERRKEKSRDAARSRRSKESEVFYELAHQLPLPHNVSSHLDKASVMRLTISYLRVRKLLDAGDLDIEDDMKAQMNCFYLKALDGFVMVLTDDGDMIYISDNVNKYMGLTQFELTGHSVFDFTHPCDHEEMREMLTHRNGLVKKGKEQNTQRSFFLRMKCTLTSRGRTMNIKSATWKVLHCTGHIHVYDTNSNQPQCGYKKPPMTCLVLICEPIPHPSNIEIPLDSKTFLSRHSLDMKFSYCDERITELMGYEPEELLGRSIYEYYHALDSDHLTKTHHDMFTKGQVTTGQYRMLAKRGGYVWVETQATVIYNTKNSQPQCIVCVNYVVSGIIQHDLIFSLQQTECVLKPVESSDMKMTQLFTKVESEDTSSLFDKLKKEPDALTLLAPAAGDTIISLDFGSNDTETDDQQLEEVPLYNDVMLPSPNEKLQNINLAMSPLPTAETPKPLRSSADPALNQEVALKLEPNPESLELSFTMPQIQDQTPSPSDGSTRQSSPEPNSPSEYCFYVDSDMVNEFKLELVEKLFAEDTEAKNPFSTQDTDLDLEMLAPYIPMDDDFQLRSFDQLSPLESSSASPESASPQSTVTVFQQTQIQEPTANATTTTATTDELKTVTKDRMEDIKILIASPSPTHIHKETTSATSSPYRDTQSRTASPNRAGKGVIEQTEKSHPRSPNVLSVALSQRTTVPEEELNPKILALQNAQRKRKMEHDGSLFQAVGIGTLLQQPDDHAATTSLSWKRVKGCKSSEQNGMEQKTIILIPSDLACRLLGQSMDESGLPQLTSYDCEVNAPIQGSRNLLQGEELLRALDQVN

For the molecule `CC(C)CCOC(=O)CC(C)C`, the result in [1], in [2], in test [3], in [4], in test [5] and in test [6] was inactive. For the same molecule, the call in [7], in test [8], in [9], in test [10], in [11] and in [12] was inactive. Further, the outcome in test [13], in test [14], in test [15], in test [16], in [17] and in [18] was inactive. Besides, the molecule was called inactive in [19].

As to `O=C(c1ccc(OCCN2CCCCC2)cc1)c1c(-c2ccc(O)cc2)sc2cc(O)ccc12`, the AC50 (as a rule, the concentration giving half of the maximal activity seen) in test [1] is 11.1 µM (active) and 15.2 µM (active); in test [3], 20.2 µM (active); in [4], 11.1 µM (active) and 17 µM (active) and 14.8 µM (active); in [8], 11.1 µM (active) and 21.4 µM (active); in test [9], 17.2 µM (active) and 17.7 µM (active) and 19.8 µM (active); in [10] it was 15.8 µM (active) [middle of 4 runs]. In addition, the AC50 is 11.1 µM (active) [middle of 4 runs] in test [12]; 2.79 µM (active) [middle of 4 runs] in test [13]; 11.1 µM (active) and 15.6 µM (active) in test [14]; 13 µM (active) and 18 µM (active) in [15]; 6.38 µM (active) and 2.85 µM (active) and 2.92 µM (active) in test [17]; 19.3 µM (active) and 8.31 µM (active) in test [19]. Also, the molecule was classed as inactive in test [1], in test [3], in test [4], in [5], in [6] and in test [8]. For the same molecule, the molecule was called inactive in test [9], in [10], in [11], in test [12], in test [13] and in test [20]. The result in test [14], in test [15], in test [17], in test [18] and in [19] was inactive.

Regarding `C=C/C(C)=C/C/C=C(\C)CCC=C(C)C`, the outcome in test [1], in test [2], in test [3], in test [4], in test [5] and in test [6] was inactive. Besides, the molecule was classed as inactive in test [7], in [8], in [9], in [10], in [12] and in test [20]. Moreover, the molecule was called inactive in test [14], in test [15], in [16], in test [17], in [18] and in [19]. Further, in [13], the AC50 was 3.8 µM (active).
